Test results: PubChem BioAssay AID1835 (Johns Hopkins Ion Channel Center, 2009)
The campaign covered roughly 2,400 compounds. About 750 (31%) were called active. The list shows a part of the results. Values without a mark were called inactive.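 Rule for the calls: active = median signal gain over dofetilide-blocked control wells reaching their mean plus 3 SD, so readout 1 at least 0; inactive = the rest.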

Each compound was assayed against Voltage-gated inwardly rectifying potassium channel KCNH2 (Homo sapiens) (UniProt Q12809) (assay: hERG protection against dofetilide inhibition, confirmation, cell-based, thallium flux, duplicate retest, dofetilide IC70 (AID 1835)). Conditions: hERG cell line, FluxOR thallium flux, dofetilide-blocked; at 10 µM; active compounds read high.
Chain of Voltage-gated inwardly rectifying potassium channel KCNH2 (Homo sapiens) (Q12809 whole entry, looked up): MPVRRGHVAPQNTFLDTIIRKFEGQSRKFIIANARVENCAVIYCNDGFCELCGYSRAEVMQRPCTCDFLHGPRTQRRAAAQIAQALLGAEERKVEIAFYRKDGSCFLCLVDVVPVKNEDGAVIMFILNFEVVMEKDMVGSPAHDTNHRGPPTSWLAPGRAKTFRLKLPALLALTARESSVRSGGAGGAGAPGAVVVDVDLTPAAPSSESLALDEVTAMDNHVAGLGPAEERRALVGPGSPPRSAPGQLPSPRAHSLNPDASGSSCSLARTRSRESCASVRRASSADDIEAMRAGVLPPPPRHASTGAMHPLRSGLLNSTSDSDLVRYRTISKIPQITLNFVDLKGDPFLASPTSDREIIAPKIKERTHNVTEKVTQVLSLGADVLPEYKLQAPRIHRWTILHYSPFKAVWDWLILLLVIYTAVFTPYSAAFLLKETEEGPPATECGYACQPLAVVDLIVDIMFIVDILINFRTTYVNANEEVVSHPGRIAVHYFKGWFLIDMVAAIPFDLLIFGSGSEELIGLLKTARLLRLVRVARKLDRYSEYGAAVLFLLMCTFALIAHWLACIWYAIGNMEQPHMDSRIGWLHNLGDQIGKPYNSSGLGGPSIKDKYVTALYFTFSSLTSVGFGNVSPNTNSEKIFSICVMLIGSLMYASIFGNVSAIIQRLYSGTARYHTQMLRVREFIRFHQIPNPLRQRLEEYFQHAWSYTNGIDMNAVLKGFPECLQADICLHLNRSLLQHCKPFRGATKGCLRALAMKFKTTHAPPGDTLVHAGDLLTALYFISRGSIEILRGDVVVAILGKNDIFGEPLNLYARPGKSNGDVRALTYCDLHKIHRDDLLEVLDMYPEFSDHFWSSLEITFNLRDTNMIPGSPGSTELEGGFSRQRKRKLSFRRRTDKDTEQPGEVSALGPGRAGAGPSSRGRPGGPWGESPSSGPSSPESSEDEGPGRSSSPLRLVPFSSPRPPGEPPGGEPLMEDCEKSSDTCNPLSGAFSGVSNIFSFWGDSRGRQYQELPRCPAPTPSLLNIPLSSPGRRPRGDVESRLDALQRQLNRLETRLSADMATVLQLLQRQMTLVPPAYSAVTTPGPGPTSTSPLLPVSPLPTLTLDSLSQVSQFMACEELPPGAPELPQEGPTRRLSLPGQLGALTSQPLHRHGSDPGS

| SMILES | activity increase over dofetilide control, less the hit threshold |
| --- | --- |
| COc1cc(C2NC(=O)NC(O)(C(F)(F)F)C2C(C)=O)cc(OC)c1OC (stereo unspecified) | -17% |
| CCCOc1ccc(-c2c(C(=O)N/N=C/c3ccccc3OCC)nnn2-c2nonc2N)cc1 | -7% |
| O=C(CCc1nc(-c2ccccc2)no1)N1CCCC1 | -20% |
| CCCCN(C(=O)CNC(=O)c1cccs1)C(C(=O)NC1CCCC1)c1ccncc1 (stereo unspecified) | -6% |
| O=C(COC(=O)c1cc(Br)ccc1O)Nc1cccnc1Cl | -14% |
| O=C(NCc1cccs1)C1CC(c2ccc(F)cc2)=NO1 (stereo unspecified) | -24% |
| O=C(/C=C/c1ccccc1)CC(=O)c1ccccc1O | 11% (active) |
| COc1cccc(C(=O)CC(=O)C(=O)Nc2ccc(C)cc2Cl)c1 | 50% (active) |
| Cc1ccc2nc(NC(=S)NC(=O)c3cccs3)sc2c1 | 10% (active) |
| Cc1ccc(OCC(=O)Nn2cnc3ccccc32)cc1 | -11% |
| O=C(NC(=S)N1CCN(c2ccccc2)CC1)c1c(F)cccc1F | -9% |
| C/C(=N\NC(=O)COc1ccc(C)cc1C(C)C)c1ccc(-n2ccnc2)cc1 | 6% (active) |
| CC(=O)c1sc(-c2ccc(F)cc2)cc1NS(=O)(=O)c1ccc(C)cc1 | -14% |
| CCCCCN(C(=O)CCC(=O)OC(C)C(=O)c1ccccc1)c1c(N)n(CCCC)c(=O)[nH]c1=O (stereo unspecified) | -16% |
| COC(=O)C(C)Sc1nnc(Cc2cc(=O)[nH]c(=O)[nH]2)n1-c1cccc(OC)c1 (stereo unspecified) | -17% |
| S=C(NCCc1ccccc1)N/N=C/c1c(Cl)cccc1Cl | -12% |
| COCCNC(=O)C(=O)N/N=C/c1ccc(C(=O)OC)cc1 | -11% |
| CCOC(=O)c1c(C=O)c(C)n(Cc2ccccc2)c1C | -5% |
| Cc1ccc(S(=O)(=O)n2cnc3ccccc32)c(C)c1 | -13% |
| Oc1ccc(Br)cc1-c1n[nH]c(=S)n1Cc1ccccc1 | -17% |
| O=C(NCc1ccccc1)C(=O)Nc1nc(C23CC4CC(CC(C4)C2)C3)cs1 | 18% (active) |
| O=C(COC(=O)c1cc[n+]([O-])cc1)Nc1cc([N+](=O)[O-])ccc1Cl | -20% |
| COc1ccccc1-n1c(CCC(=O)O)ccc1-c1ccccc1 | -12% |
| Cc1nc2cc3sc(C)nc3cc2s1 | -8% |
| CC(C)C(=O)Nc1ccc(NC(=O)CCc2ccccc2)cn1 | -14% |
| Cc1nn(-c2cccc(C(F)(F)F)c2)c(Cl)c1/C=N/Nc1cccc(C(=O)O)c1 | -28% |

| SMILES | activity increase over dofetilide control, less the hit threshold |
| --- | --- |
| CC(C)(C)C1(O)CC(C(F)(F)F)=NN1C(=O)Cc1ccc([N+](=O)[O-])cc1 (stereo unspecified) | -19% |
| C[C@@H]1CCCCCCCCCCC1=O | -15% |
| O=C1CC(O)(C(F)(F)F)Oc2c1ccc1ccccc21 (stereo unspecified) | 13% (active) |
| Cc1ccc(C(=O)NC(=S)N(C)C2CCCCC2)cc1 | 27% (active) |
| O=C(NC(=S)Nc1ccccc1F)c1ccc(Br)o1 | 43% (active) |
| COc1ccccc1NC(=S)NC(=O)c1ccc(-c2ccc(Cl)cc2)o1 | 8% (active) |
| C/C(=C\C(=O)c1ccccc1)NNC(=O)c1ccc(Cl)cc1 | 3% (active) |
| CCN1C(=O)c2cccc3c(S(=O)(=O)NCC4CCCO4)ccc1c23 (stereo unspecified) | -22% |
| CN(c1cccc(NS(=O)(=O)c2cccc([N+](=O)[O-])c2)c1)S(C)(=O)=O | -19% |
| CCCCCC/C(C)=C1/SC(=S)NC1=O | 87% (active) |
| Cc1ccc(C(=O)CC(=O)c2ccccc2C)c(O)c1 | -3% |
| Cc1ccc(C(C(=O)NC(C)(C)C)N(Cc2cccnc2)C(=O)C(=O)NC2CCCCC2)o1 (stereo unspecified) | 0% (active) |
| CCN(CC)C(=S)NC(=O)c1ccc(Cl)cc1Cl | 11% (active) |
| CSc1ccccc1C(=O)NCc1ccc(C)cc1 | -16% |
| CCCCCCc1cc2cc(-c3nnc(-c4ccccc4O)o3)c(=O)oc2cc1O | -16% |
| Cc1ccc(C(=O)CC(=O)c2cc(Cl)ccc2O)cc1 | 8% (active) |
| COC(=O)c1c(NC(=O)C(C)(C)C)csc1C | -11% |
| Brc1ccc(C2=CC(c3ccco3)n3nnnc3N2)cc1 (stereo unspecified) | -13% |
| O=C(N/N=C/c1cc([N+](=O)[O-])ccc1O)c1ccc(COc2ccc3c(c2)CCC3)o1 | -10% |
| COc1ccc([N+](=O)[O-])cc1N(CC(=O)NCc1ccco1)S(C)(=O)=O | -21% |
| Nc1nc(O)c(N=Nc2ccc(S(N)(=O)=O)cc2)c(=O)[nH]1 | 6% (active) |
| Cc1ccc2nc(SCC(=O)N3CCCCCC3)nc(=O)n2c1 | -20% |
| CC1CCN(C(=O)CSc2nnc(CNC(=O)c3ccco3)o2)CC1 | -15% |
| CN(Cc1ccccc1)C(=O)CCc1ccccc1 | 12% (active) |
| Cc1cc2[nH]c(=O)c(=O)[nH]c2cc1S(=O)(=O)N1CCN(c2cccc(C)c2C)CC1 | -5% |
| CCc1nnc(NC(=O)c2cccc(C(=O)Nc3nnc(CC)s3)n2)s1 | -10% |

| SMILES | activity increase over dofetilide control, less the hit threshold |
| --- | --- |
| COc1cccc(NC(=S)NC(C)c2ccc(OC)c(OC)c2)c1 (stereo unspecified) | -24% |
| S=c1[nH]nc(Nc2ccc(Cl)cc2)s1 | -3% |
| COc1ccc(C(C(=O)NC(C)(C)C)N(C(=O)CCC(=O)Nc2cc(C)on2)c2cccc(F)c2)cc1 (stereo unspecified) | -6% |
| O=C(NC(=S)N(Cc1ccccc1)Cc1ccccc1)c1ccccc1F | 32% (active) |
| CCc1ccc(NC(=O)C(=O)NNC(=O)c2cccs2)cc1 | 61% (active) |
| CN(C1=C(NC(=O)c2ccccc2)C(=O)c2ccccc2C1=O)C1CCS(=O)(=O)C1 (stereo unspecified) | -4% |
| CCN(CC(=O)Nc1c(F)cccc1F)C(=O)c1ccc(Cl)c(S(=O)(=O)N2CCCCC2)c1 | -19% |
| CCOC(=O)CSc1nnc(NC(=O)c2ccc3c(c2)OCO3)s1 | -22% |
| CCCCOC(=O)c1ccc(NC(=S)NC(=O)c2c(Br)c(C)nn2C)cc1 | 38% (active) |
| CCOC(=O)c1sc(NC(=O)c2ccccc2C(=O)O)c(C(=O)OCC)c1C | -4% |
| COC(=O)c1c(NS(=O)(=O)Cc2ccccc2)sc2c1CCCC2 | 31% (active) |
| CCC(=O)Nc1ccc(N2CCOCC2)c(S(=O)(=O)Nc2ccc(OC)cc2)c1 | -26% |
| O=C(O)CCCCn1c(SCc2ccccc2Cl)nc2ccsc2c1=O | 4% (active) |
| Cc1ccc(C)c(N2CCN(S(=O)(=O)c3ccc(-c4ccc(=O)[nH]n4)o3)CC2)c1 | -11% |
| Brc1ccc(-c2noc(CCc3ccccc3)n2)cc1 | -20% |
| Cn1c(=O)c2c(nc(Cl)n2CC(=O)N2CCCCC2)n(C)c1=O | -11% |
| Cc1cc(N2CCN(C)CC2)nc(N2CCOCC2)n1 | -6% |
| CCOC(=O)c1cnn(-c2nc(SC)nc3sc4c(c23)CCCC4)c1N | -1% |
| Clc1ccc(N=NN2CCOCC2)cc1 | -8% |
| CCc1cccc2c1NC(=O)C2(O)CC(=O)c1cccs1 (stereo unspecified) | -11% |
| CCCCCCCC/C=C\CCCCCCCC(=O)O | 22% (active) |
| CC1=NN(C(=O)c2ccccc2Br)C(O)(c2ccc(Cl)cc2)C1 (stereo unspecified) | -15% |
| CCOC(=O)c1sc2ncnc(NCC(c3cccs3)N(C)C)c2c1C (stereo unspecified) | 40% (active) |
| Cc1cc(OCc2ccc(C(=O)Nc3ccc(C(=O)O)cc3)o2)ccc1Cl | -22% |
| Cc1nnc(SCc2cc(=O)oc3cc(O)ccc23)n1Cc1ccccc1 | 12% (active) |
| CC(NC(=O)NC1CCCCC1)c1ccccc1 (stereo unspecified) | 9% (active) |

| SMILES | activity increase over dofetilide control, less the hit threshold |
| --- | --- |
| NC(=O)c1cccnc1Nc1cccc([N+](=O)[O-])c1 | 10% (active) |
| CCOc1ccc(S(=O)(=O)Nc2nc3ccccc3nc2-n2ccc(=NC(=O)c3cccs3)cc2)cc1 | -6% |
| Cc1cc(=S)nc(-c2ccccn2)[nH]1 | -7% |
| O=C(O)CN1C(=O)C(=O)N(Cc2ccc(C(F)(F)F)cc2)C1=O | 6% (active) |
| CC(NC(=O)c1ccncc1)C(C)(C)C (stereo unspecified) | -4% |
| CSc1cccc(NC(=O)CN2C(=O)c3ccccc3S2(=O)=O)c1 | -19% |
| Cc1cc(NC(=O)CSc2nnc(Nc3ccccc3)s2)no1 | -11% |
| CCOC(=O)CP(=O)(c1ccccc1)c1ccccc1 | -9% |
| COc1ccc(N(CC(=O)NCc2cccnc2)S(=O)(=O)c2ccccc2[N+](=O)[O-])c(OC)c1 | -3% |
| CN(Cc1ccsc1)C(=O)CCc1nnc(Cc2c[nH]c3ccccc23)o1 | -8% |
| O=C(NN=C1c2ccccc2-c2ccccc21)c1ccccc1 | -5% |
| O=[N+]([O-])c1cccc(NC(=S)Nc2nc(-c3ccccc3Cl)cs2)c1 | -7% |
| Cc1[nH]n(-c2ccc(F)cc2)c(=O)c1/C=N/c1sc2c(c1C#N)CCCC2 | 41% (active) |
| c1ccc(OCc2nn3c(Cn4cnc5ccccc54)nnc3s2)cc1 | -10% |
| Cc1ccc2c(c1)c1c(n2CC(O)Cn2nc(C)c(Br)c2C)CCCC1 (stereo unspecified) | -8% |
| S=C(N/N=C/c1ccc(Cl)cc1)N1CCOCC1 | -47% |
| Cc1oc2cc(O)ccc2c(=O)c1N1C(=O)c2ccccc2C1=O | -4% |
| O=c1c2cc(Br)ccc2nc(-c2cccc(C(F)(F)F)c2)n1O | 115% (active) |
| COc1cccc(C(=O)NNC(=O)C(=O)Nc2ccc(OC)cc2OC)c1 | 19% (active) |
| O=C1OC(/C=C/c2ccc(Cl)cc2Cl)=NC/1=C\c1cccs1 | -7% |
| CC(=O)c1c(C)nc(C)nc1NC(=O)C(C)C | -16% |
| COc1ccc(-c2cnn(C3CCS(=O)(=O)C3)c2N)cc1 (stereo unspecified) | -23% |
| CN1C(=O)/C(=N/OC(=O)c2ccccc2)c2ccccc21 | 3% (active) |
